Data from PubChem BioAssay (Tox21).
Records with an inconclusive call do not appear. Entries that show only a call come without a potency. Values without a mark were called inactive. Active and inactive are the calls of the source. Calls come from the whole dose curve.

Each molecule was assayed against Beta-2 adrenergic receptor (Homo sapiens) (UniProt P07550) (assay: Adrenergic beta2 receptor (ADRB2) small molecule antagonists, cell-based qHTS assay (AID 1963592; note: nearly all actives have a fitted effect of over 50% in size)). Conditions: CHO-ADRB2 cells, isoproterenol-stimulated cAMP HTRF ratio, 0.5 h; series mostly up to 92.4 µM; activity change, negative = inhibition: at the top concentration.
Chain of Beta-2 adrenergic receptor (Homo sapiens) (P07550 whole entry, looked up): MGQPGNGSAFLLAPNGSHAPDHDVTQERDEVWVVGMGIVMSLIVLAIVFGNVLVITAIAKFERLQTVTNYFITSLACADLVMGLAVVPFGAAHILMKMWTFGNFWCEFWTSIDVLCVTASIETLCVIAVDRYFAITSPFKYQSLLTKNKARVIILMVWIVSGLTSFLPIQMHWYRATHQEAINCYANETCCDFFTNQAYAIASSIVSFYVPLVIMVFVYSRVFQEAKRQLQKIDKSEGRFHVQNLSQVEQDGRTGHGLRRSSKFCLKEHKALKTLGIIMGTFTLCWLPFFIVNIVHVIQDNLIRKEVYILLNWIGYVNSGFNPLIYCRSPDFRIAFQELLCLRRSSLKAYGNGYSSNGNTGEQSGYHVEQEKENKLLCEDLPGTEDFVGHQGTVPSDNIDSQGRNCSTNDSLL
Description: U.S. Tox21 Program National Center for Advancing Translational Sciences [NCATS] Division of Preclinical Innovation [DPI] U.S. Environmental Protection Agency [EPA] National Institutes of Environmental Health Sciences [NIEHS] National Toxicology Program [NTP] U.S. Food and Drug Administration [FDA] Tox21 Assay Overview: Beta adrenergic receptors (Beta-ARs) belong to the G-protein coupled receptor (GPCR) superfamily, includes three subtypes - beta1, beta2, and beta3. Beta1-AR is the predominant receptor subtype expressed in the heart, and beta2-AR is expressed in the kidney, lung, blood vessel and in the heart, and beta3 is found in the adipocytes. Beta1 and 2 ARs couple to Gs protein and elevate cyclic adenosine mono phosphate (cAMP), which activates protein kinase A and leads to the downstream signaling responsible for the physiological actions. Beta-AR agonists or antagonists are the most prescribed therapeutic agents for heart failure and asthma, and these were one of the first target receptors for the rational drug design. Tox21 10K compound library was screened using the cAMP-Gs dynamic assay (Cisbio Bioassays, Shelton, CT) to identify agonists/antagonists of the Gs-coupled human adrenergic, beta2 receptor (ADRB2) in the CHO-ADRB2 cell line (Codex BioSolutions, Inc. Gaithersburg, MD), which stably over-expresses ADRB2. The principle of cAMP-Gs dynamic assay is based on HTRF technology, which facilitates the fluorescence resonance energy transfer (FRET) between donor Europium cryptate and acceptor d2-labeled cAMP. The cAMP generated within cells competes with the red acceptor, d2-labled cAMP, for binding to the monoclonal anti-cAMP-cryptate (Europium donor). An increase in intracellular cAMP leads to the disruption of FRET signal, and the signal is inversely proportional to the cAMP concentration. Propranolol HCl (Sigma-Aldrich, St. Louis, MO) was used as a positive control in the screening.
Tox21 Assay Protocol Summary: CHO-ADRB2 cells were dispensed at 1,000/well in 4uL assay medium into white/solid 1536-well plates (Greiner Bio-One North America Inc., Monroe, NC) using a Multidrop Combi dispenser (ThermoFisher Scientific, Waltham, MA). The assay plates were incubated at 37C and 5% CO2 for an overnight (18-20hr). Then positive control and test compounds dissolved in DMSO were transferred to the assay plates at 23nL using a Pintool station (Wako, San Diego, CA). Following the compound and positive control transfer, 1uL agonist-stimulation mix containing 1nM Isoproterenol HCl, 100uM IBMX and 25uM Ro-20-1724 was added to each well of the assay plates using BioRAPTR Flying Reagent Dispenser (FRD, Beckman Coulter, Brea, CA). The assay plates were incubated at room temperature for 0.5hr. Then 2.5ul each d2-labled cAMP and anti-cAMP-cryptate solutions were added separately to each well of the assay plates using an FRD and the assay plates were incubated at room temperature for 1hr. The fluorescence signal was measured at two different wavelengths (665nm and 615nm) using an Envision plate reader (Perkin Elmer, Shelton, CT). Data were expressed as the ratio of 665 nm/615 nm.

SMILES	Potency	activity change, negative = inhibition
CCOP(=O)(OCC)Oc1ccc([N+](=O)[O-])cc1	inactive	
CNC(=O)O/N=C(\SC)C(=O)N(C)C	inactive	
O=P(Oc1ccccc1)(Oc1ccccc1)Oc1ccccc1	inactive	
Nc1ccc(-c2ccc(N)cc2)cc1		-8% [at 42.5 µM]
COC(=O)c1ccccc1N	inactive	
O=[N+]([O-])CCO		3.14%
O=[N+]([O-])O	inactive	
CCN(CC)C(=O)SCc1ccc(Cl)cc1	inactive	
O=C(Cl)C(Cl)Cl		3.64%
CC(C)(C1CCC(O)CC1)C1CCC(O)CC1 (stereo not given)		-0.71%
O=Cc1ccccc1		10.8%
CSc1nc(NC(C)C)nc(NC(C)C)n1	inactive	
Cc1cccc(N)c1C	inactive	
C=C(Cl)CCl		1.16%
COC(=O)Cc1ccccc1		8.35%
CN(C)c1ccccc1	inactive	
CCCCCCCCCBr		-2.37%
CN(N=O)C(N)=O		0.186%
Clc1cccc(C(Cl)(Cl)Cl)n1	inactive	
CCCBr		0.0992%

SMILES	Potency	activity change, negative = inhibition
N#Cc1cccnc1	inactive	
C=CC(Cl)CCl (stereo not given)	inactive	
ClCC(Br)CBr (stereo not given)		-0.851%
C=C(C)C(=O)OCC1CO1 (stereo not given)	inactive	
CCCCn1cc[n+](C)c1	inactive	
CCn1cc[n+](C)c1	inactive	
O=C(NC(=O)c1ccccc1Cl)Nc1ccc(OC(F)(F)F)cc1		4.49%
Cl/C=C/CCl		-8.33%
C=CC(=O)OCC(C)C		-2.9%
ClCC(Cl)CCl	inactive	
C=Cc1cccc(CCl)c1		3.39% [at 240 µM]
C[C@]12CC[C@H](O)CC1=CC[C@@H]1[C@@H]2CC[C@]2(C)C(=O)CC[C@@H]12	inactive	
Nc1ccc(-c2ccccc2)cc1	inactive	
c1ccc(N=Nc2ccccc2)cc1	inactive	
ClCCN1CCOCC1		-10.3%
O=C(O)c1ccccn1	inactive	
CC(C)c1ccc(NC(=O)N(C)C)cc1		-12.6%
CC(O)CN(CC(C)O)CC(C)O (stereo not given)	inactive	
CCCCCCCCCCCCn1cc[n+](C)c1	inactive	
CN1C(=O)CCS(=O)(=O)C1c1ccc(Cl)cc1 (stereo not given)	inactive	
